# Data as given in ChEMBL document CHEMBL3988442, “University of Dundee, Small-Polar-MMV Screening Library” (2021).
# For some assays here: Potency and affinity values are given separately.
# Key:
# Set-up in all cases: scale not given: direction of the effect not stated beside the values
# [1] = target: Protein translocase subunit SecA (Escherichia coli (strain K12)) (UniProt P10408); experiment: Assay to Identify E. coli SecA ATPase Inhibitors; type: functional; conditions: 30 µM
# [2] = target: T1, Ubiquitin-activating enzyme e1, putative (Leishmania donovani (strain BPK282A1)) (UniProt E9BSI1); experiment: Leishmania donovani Ubiquitin Activating Enzyme (LdE1); type: functional; conditions: 30 µM
# T1 sequence (whole entry): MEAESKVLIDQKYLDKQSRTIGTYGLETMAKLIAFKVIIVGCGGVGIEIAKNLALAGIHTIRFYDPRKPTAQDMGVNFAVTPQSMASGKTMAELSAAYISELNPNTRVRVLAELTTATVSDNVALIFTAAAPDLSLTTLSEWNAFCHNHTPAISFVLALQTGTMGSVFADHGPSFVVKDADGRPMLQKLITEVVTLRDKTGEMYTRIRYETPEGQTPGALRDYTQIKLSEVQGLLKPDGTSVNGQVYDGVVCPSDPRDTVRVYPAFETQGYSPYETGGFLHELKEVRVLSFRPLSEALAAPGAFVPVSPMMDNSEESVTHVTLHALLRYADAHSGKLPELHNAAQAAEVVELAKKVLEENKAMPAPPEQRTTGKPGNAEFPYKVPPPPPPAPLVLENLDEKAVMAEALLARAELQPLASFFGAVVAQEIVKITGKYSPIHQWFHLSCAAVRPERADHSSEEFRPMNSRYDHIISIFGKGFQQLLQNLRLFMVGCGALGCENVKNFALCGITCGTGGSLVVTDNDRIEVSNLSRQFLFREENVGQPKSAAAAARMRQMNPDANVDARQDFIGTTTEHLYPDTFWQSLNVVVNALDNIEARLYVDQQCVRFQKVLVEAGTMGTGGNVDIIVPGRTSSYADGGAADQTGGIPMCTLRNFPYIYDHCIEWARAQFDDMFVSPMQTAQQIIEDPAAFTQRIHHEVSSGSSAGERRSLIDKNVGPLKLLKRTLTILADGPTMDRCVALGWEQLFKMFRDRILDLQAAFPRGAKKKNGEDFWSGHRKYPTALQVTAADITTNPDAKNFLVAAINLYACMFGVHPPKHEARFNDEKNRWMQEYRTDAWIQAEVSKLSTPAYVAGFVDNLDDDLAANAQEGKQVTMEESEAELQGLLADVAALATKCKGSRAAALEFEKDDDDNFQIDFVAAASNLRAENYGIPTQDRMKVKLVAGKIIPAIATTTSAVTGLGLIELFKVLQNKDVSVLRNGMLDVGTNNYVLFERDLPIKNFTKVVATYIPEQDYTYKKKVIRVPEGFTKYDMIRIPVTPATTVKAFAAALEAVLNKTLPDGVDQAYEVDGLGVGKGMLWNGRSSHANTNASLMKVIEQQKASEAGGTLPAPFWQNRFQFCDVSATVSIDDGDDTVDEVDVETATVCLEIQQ
# [3] = target: AMP-activated protein kinase, AMPK (Homo sapiens) (UniProt P54646+O43741+P54619+Q9UGJ0+Q9Y478+Q13131+Q9UGI9); experiment: AMP-dependent Kinase enzyme assay. An in vitro enzyme assay that detects ADP turnover that is directly proportional to AMPK activity. This uses naive AMPK that is activated during the assay with MK-8722; type: functional; conditions: 30 µM
# [4] = target: Sialic acid-binding Ig-like lectin 9 (Homo sapiens) (UniProt Q9Y336); experiment: Hs-Siglec9 ALPHAscreen SOP 20170721; conditions: 10 µM
# Trypanosoma cruzi = experiment: Trypanosoma cruzi phosphomannomutase and mannose-1-phosphate guanylyltransferase assay; type: functional; conditions: 10 µM
# [5] = target: T2, Arginase-2, mitochondrial (Homo sapiens) (UniProt P78540); experiment: in vitro enzyme assay to detect the production of urea directly proportional to the activity of Arginase II; type: functional; conditions: 33.3 µM; note: in the data most compounds retested in dose-response had high values
# T2 sequence (whole entry): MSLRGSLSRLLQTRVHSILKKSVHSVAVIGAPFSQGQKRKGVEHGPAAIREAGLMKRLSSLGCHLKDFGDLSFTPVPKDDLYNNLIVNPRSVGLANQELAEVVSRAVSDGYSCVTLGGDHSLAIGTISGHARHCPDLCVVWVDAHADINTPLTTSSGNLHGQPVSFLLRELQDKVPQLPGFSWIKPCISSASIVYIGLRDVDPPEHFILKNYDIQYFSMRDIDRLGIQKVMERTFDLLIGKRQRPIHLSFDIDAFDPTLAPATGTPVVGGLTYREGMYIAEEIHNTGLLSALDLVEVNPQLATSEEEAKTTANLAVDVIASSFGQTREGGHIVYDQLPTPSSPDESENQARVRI
# [6] = target: T3, Proteasome subunit beta (Trypanosoma cruzi) (UniProt O96673); experiment: Trypanosoma cruzi proteasome chymotrypsin-like activity (TcProtChymo) assay.; note: in the data most compounds retested in dose-response had high values; type: functional; conditions: 9.37 µM
# T3 sequence (whole entry): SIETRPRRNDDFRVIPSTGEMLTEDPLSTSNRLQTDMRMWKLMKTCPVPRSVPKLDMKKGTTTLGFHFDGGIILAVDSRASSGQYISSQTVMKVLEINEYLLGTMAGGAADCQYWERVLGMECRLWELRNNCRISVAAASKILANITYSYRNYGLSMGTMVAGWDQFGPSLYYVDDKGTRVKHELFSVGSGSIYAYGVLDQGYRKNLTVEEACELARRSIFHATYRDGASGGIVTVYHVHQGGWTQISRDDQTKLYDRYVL
# Homo sapiens = species: Homo sapiens; experiment: To identify inhibition of the IFN signalling (Jak-Stat) pathway via expression of an eGFP reporter gene under the control of an IFN-stimulated response element (ISRE) containing MxA promoter.; type: functional; conditions: 30 µM
# [7] = target: T4, Tyrosyl-tRNA synthetase, putative (Trypanosoma cruzi (strain CL Brener)) (UniProt Q4DSP6); experiment: Trypanosoma cruzi tyrosyl tRNA synthetase (TcYRS) _High Tyrosine SOP; type: functional; conditions: 30 µM; note: in the data most compounds retested in dose-response had high values
# T4 sequence (whole entry): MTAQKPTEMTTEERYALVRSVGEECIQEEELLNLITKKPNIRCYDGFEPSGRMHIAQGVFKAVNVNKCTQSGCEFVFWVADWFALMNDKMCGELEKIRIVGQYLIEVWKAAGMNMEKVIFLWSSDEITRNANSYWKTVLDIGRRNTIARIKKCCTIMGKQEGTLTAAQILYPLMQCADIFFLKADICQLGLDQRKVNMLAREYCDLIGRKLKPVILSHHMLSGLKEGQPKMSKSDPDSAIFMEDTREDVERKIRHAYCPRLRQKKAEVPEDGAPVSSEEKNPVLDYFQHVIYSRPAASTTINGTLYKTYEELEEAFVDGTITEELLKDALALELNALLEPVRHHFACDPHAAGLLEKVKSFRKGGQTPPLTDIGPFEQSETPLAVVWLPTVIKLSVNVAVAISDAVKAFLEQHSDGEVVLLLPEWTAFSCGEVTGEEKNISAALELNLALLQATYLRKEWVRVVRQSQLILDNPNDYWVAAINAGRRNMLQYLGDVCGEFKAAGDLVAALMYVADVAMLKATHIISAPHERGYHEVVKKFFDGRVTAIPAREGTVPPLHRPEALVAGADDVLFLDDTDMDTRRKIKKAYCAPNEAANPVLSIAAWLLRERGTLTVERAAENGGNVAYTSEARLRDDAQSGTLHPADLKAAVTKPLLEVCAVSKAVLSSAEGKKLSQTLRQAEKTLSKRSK
# [8] = target: T4, Tyrosyl-tRNA synthetase, putative (Trypanosoma cruzi (strain CL Brener)); experiment: Trypanosoma cruzi tyrosyl tRNA synthetase (TcYRS) SOP; type: functional; conditions: 30 µM
# [9] = target: Chromo domain-containing protein 1 (Saccharomyces cerevisiae (strain ATCC 204508 / S288c) (Baker's yeast)) (UniProt P32657); experiment: ScCHD-1 Enzyme Inhibition Assay; type: functional; conditions: 30 µM; note: in the data most compounds retested in dose-response had high values
# Chain of Chromo domain-containing protein 1 (Saccharomyces cerevisiae (strain ATCC 204508 / S288c) (Baker's yeast)) (P32657 whole entry, the tested form may be a part): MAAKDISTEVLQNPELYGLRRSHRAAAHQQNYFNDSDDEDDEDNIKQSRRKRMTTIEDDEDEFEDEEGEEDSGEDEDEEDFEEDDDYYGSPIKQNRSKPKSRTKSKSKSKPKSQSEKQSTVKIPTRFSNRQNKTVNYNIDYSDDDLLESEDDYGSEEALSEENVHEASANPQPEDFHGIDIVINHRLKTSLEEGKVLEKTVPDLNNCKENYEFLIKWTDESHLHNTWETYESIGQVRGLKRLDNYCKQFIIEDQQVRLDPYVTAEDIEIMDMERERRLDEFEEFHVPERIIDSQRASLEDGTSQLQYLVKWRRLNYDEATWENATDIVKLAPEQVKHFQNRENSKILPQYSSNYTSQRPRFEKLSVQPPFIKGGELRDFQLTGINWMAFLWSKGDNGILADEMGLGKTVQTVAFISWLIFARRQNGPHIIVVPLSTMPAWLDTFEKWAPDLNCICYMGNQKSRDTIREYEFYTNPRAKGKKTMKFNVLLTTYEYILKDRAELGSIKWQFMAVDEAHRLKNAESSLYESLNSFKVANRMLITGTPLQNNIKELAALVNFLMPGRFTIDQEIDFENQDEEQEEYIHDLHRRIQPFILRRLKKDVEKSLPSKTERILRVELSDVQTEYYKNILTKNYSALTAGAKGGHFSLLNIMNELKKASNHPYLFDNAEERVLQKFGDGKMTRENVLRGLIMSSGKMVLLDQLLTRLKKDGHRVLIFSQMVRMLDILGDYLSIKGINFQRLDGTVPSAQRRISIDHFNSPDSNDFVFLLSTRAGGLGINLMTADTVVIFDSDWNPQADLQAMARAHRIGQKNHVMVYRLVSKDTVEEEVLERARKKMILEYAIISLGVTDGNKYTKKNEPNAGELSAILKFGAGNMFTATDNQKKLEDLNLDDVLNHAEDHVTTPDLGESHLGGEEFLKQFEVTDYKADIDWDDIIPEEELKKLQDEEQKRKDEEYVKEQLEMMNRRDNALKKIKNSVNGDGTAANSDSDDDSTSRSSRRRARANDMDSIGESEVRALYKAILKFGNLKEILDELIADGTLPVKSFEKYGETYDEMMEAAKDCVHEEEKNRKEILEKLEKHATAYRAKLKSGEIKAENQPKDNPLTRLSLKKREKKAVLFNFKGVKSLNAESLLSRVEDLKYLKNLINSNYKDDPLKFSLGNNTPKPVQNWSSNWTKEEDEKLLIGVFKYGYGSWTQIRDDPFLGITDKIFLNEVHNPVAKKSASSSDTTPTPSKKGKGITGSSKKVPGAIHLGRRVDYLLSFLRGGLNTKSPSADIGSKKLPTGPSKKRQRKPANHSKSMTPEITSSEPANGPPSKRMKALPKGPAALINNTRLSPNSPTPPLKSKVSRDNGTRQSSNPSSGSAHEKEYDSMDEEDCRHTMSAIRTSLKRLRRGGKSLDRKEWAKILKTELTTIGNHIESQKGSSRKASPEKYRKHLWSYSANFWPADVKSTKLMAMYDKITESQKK
# Chain of Sialic acid-binding Ig-like lectin 9 (Homo sapiens) (Q9Y336 whole entry): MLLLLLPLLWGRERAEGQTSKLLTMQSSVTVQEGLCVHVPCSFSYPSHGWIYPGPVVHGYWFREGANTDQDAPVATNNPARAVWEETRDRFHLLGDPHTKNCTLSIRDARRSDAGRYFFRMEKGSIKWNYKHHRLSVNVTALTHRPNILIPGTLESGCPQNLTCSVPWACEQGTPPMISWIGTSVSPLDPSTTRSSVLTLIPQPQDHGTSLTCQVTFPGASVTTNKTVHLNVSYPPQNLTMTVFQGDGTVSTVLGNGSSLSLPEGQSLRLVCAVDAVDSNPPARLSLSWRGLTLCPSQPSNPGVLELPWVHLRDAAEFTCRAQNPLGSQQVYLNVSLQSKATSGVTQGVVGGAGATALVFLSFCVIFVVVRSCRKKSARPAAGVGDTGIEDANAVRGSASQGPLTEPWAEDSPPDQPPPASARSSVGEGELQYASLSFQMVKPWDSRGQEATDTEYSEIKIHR
# Chain of Protein translocase subunit SecA (Escherichia coli (strain K12)) (P10408 whole entry): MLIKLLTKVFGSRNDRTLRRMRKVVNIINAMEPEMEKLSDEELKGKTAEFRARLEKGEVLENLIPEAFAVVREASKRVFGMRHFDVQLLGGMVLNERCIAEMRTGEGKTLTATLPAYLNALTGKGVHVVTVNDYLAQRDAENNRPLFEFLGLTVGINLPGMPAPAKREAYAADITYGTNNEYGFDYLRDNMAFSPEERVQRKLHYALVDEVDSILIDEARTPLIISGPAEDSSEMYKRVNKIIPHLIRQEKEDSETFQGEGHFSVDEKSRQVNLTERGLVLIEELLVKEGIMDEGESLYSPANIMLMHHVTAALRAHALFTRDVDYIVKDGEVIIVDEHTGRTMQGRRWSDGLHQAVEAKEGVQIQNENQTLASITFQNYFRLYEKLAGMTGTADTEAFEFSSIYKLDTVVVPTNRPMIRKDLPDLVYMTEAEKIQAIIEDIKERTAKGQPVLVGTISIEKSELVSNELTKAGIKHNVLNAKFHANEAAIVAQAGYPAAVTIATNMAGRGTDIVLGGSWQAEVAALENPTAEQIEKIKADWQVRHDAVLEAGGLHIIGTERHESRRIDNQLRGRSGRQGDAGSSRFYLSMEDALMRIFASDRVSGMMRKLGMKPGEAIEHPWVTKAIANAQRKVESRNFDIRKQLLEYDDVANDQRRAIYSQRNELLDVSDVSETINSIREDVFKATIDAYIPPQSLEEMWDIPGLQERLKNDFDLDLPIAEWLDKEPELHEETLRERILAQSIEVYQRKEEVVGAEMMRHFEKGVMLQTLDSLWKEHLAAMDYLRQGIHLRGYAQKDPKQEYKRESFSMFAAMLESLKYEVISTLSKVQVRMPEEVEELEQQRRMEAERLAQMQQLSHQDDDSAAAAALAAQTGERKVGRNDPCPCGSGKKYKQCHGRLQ
Structure (SMILES),Percent Effect [1],Percent Effect [2],Percent Effect [3],Percent Effect [4],Percent Effect (Trypanosoma cruzi),Percent Effect [5],Percent Effect [6],Percent Effect (Homo sapiens),Percent Effect [7],Percent Effect [8],Percent Effect [9]
c1ccc2c(N3CCCC3Cn3cccn3)ncnc2c1 (configuration not stated),-2.93%,21.6%,-4.33%,6.84%,2.88%,2.77%,10.2%,50.9%,6.93%,28.1%,-8.26%
Cc1nnc2n1CCN(Cc1csc(Cc3ccccc3)n1)C2,-5.45%,5.41%,-7.1%,3.42%,3.25%,4.62%,3.41%,8.73%,8.91%,15.8%,-1.48%
COCc1ccccc1CNc1nnc(C)c(C)c1C#N,-6.03%,5.41%,-21.1%,-1.29%,-1.39%,4.62%,17.9%,30.3%,4.95%,6.1%,-2.15%
CC(C)CN1CCCC2(CCN(C(=O)c3cnccn3)C2)C1 (configuration not stated),2.12%,-2.6%,-0.541%,2.48%,-4.24%,-3.23%,3.13%,0.321%,3.17%,-3.85%,-5.96%
CCOc1ncccc1CNC(=O)N1CCCC1c1ccncc1 (configuration not stated),-1.89%,5.33%,-2.16%,2.11%,-7.3%,4.17%,8.37%,12.2%,4.92%,13.6%,-7.62%
Cc1cc(CN(C)C(=O)c2cccc(N3CCCC3=O)c2)no1,-1.16%,20.2%,-7.29%,-9%,-4.25%,-0.76%,12.2%,13.3%,3.45%,16.5%,-4.16%
CN(Cc1nnc(C2CC2)n1C)C(=O)c1ccnc(OC2CCC2)c1,-5.02%,2.7%,2.08%,2.83%,3.09%,1.43%,6.21%,-9.69%,0.529%,-2.44%,-2.68%
Cc1cnn(CCNCC(=O)NCCOc2ccccc2)c1,0.828%,21.1%,4.84%,-1.9%,-5.88%,0.719%,6.85%,25.5%,4.43%,-6.17%,-8.28%
CO[C@@H]1CC[C@H]2[C@H]1OCCN2C(=O)c1ccc(C)o1,2.4%,10.4%,173%,-12.1%,-7.2%,-11%,14.1%,22.1%,-3.17%,-1.28%,-14%
CC(C(=O)NCc1ccc(N2CCNC(=O)C2)cc1)n1cncn1 (configuration not stated),-6.76%,26%,-36.6%,17.6%,8.24%,1.42%,5.57%,14.6%,5.83%,21.9%,-12.2%
O=C(CN1CCC(c2ccnn2CCO)CC1)NCc1cccs1,-3.33%,15.2%,-3.55%,-6.32%,1.23%,1.52%,2.87%,-10.7%,8.37%,24.1%,-5.84%
COc1ccnc(N2CCN(C(=O)c3csc(C4CC4)n3)CC2)n1,-4.82%,2.7%,2.76%,-1.98%,-2.05%,4.22%,-0.601%,0.351%,0%,8.64%,-4.46%
CN(C)CC1CSCCCN1C(=O)c1ccc(C(C)(C)C)cc1 (configuration not stated),2.6%,2.6%,2.24%,1.48%,-5.23%,7.1%,1.39%,1.95%,6.35%,16.7%,-4.54%
Cc1cccc(-c2[nH]ncc2CNCC2CCN(CC(C)O)CC2)c1 (configuration not stated),-3.75%,8.11%,-18.5%,11.6%,1.42%,0.401%,3.96%,3.31%,5.42%,18.5%,-8.81%
Fc1cccc(Oc2ccc(CNCC3CNc4ccnn4C3)cn2)c1 (configuration not stated),-2.95%,13%,-2.17%,5.01%,10.5%,2.85%,8.28%,8.31%,37.9%,43.9%,-12.1%
NC(=O)NCCC(=O)NCc1cccnc1N1CCc2ccccc2C1,-1.28%,18.9%,-5.95%,12.4%,6.75%,-3.23%,4.89%,1.04%,7.53%,23.5%,-7.12%
CC(OCC(F)(F)F)C(=O)NCc1ccc(-n2cncn2)nc1 (configuration not stated),-1.15%,18.2%,0.466%,-5.68%,4.8%,-22.5%,8.16%,21.5%,7.62%,23.5%,-24%
O=C(c1cccc(=O)[nH]1)N(Cc1ccsc1)CC1CCCO1 (configuration not stated),-0.641%,10.8%,-7.24%,6.17%,-0.386%,2.86%,12.8%,11.3%,7.94%,17.1%,-1.82%
CCOCC(O)CN1CCN(C(=O)c2cnc3n[nH]c(C)c3c2)CC1 (configuration not stated),-4.29%,10.5%,1.79%,1.55%,5.7%,1.44%,8.54%,10.1%,7.39%,16.1%,-0.703%
COCCO[C@@H]1CCN(Cc2csc(C)n2)[C@H]1Cc1ccccc1,-2.84%,-5.41%,-0.151%,-7.92%,-3.03%,-1.24%,-1.29%,8.8%,1.07%,-1.24%,-1.36%
CC(CN1CCN(C)CC1)NC(=O)c1cc(Cl)c2c(c1)OCO2 (configuration not stated),-11.8%,1.39%,140%,-0.639%,0.68%,1.77%,8.42%,-2.86%,6.32%,10.3%,-2.31%
CC(C)c1nnc2n1CCN(C(=O)CN1Cc3ccccc3C1=O)C2,-6.1%,2.63%,-4.36%,2.22%,6.2%,-0.383%,4.34%,6.89%,9.31%,17.1%,-12.6%
